The campaign covered roughly 48,000 compounds. About 13,000 (27%) showed an effect of 50% or more. The list shows a part of the results.
tested on: Wolbachia pipientis; assay: Anti-Wolbachia Cell-Based Screen; type: functional; design: scale not given: in the data most compounds retested in dose-response had high values; settings: 5 µM

First: O=C(NCc1cnc2n1CCN(Cc1ccoc1)C2)c1ccno1.O=C(O)C(F)(F)F
Second: Cc1nc2c(c(NC(C)C)n1)CCN(C(=O)c1ccno1)CC2.O=C(O)C(F)(F)F
The “Percent Effect” value of the first is higher: 0.5733% for the first, -9.631% for the second.

Compared with `CC(=O)N1CCc2nc(-c3ccc(F)cc3)nc(NC(C)C)c2CC1`, `CC(=O)N1CCc2nc(-c3ccccc3)nc(NC(C)C)c2CC1` is higher in “Percent Effect” value: 94.36% for the first, 96.01% for the second.

First: Cc1nc(-c2ccc(F)cc2)nc2c1CCN(C(=O)CN(C)C)CC2
Second: CC(=O)NCC(=O)N1CCc2nc(-c3ccccc3)nc(C)c2CC1
The “Percent Effect” value of the first is higher: 3.588% for the first, -15.18% for the second.

Compared with `CC(C)Nc1nc(-c2ccccc2)nc2c1CCN(C(=O)CC#N)CC2`, `CC(C)Nc1nc(-c2ccccc2)nc2c1CCN(C(=O)C1CC1)CC2.O=C(O)C(F)(F)F` is higher in “Percent Effect” value: 98.77% for the first, 99.02% for the second.

Compared with `Cc1nc2c(c(NC(C)C)n1)CCN(Cc1cccnc1)CC2.O=C(O)C(F)(F)F.O=C(O)C(F)(F)F`, `CC(C)Nc1ncnc2c1CCN(C(=O)Cc1ccccn1)CC2.O=C(O)C(F)(F)F` is higher in “Percent Effect” value: -13.98% for the first, 17.78% for the second.

First: CC(=O)N1CCc2c(nc(N(C)C)nc2NC(C)Cc2cccs2)C1 (centres undefined)
Second: CSCC(=O)N1CCc2nc(C)nc(NCc3ccccc3)c2CC1
The “Percent Effect” value of the first is higher: 16.87% for the first, -12.22% for the second.

Compared with `Cc1ncsc1C(=O)NCc1cc2n(n1)CCN(C(=O)N(C)C)C2`, `Cc1ncsc1CNC(=O)N1CCN(Cc2ccccc2)C[C@H]1C` is higher in “Percent Effect” value: -4.389% for the first, 1.865% for the second.

Compared with `Cc1sc2nc(CCN)nc(N3CCN(S(C)(=O)=O)CC3)c2c1C`, `Cc1nc(N2CCC(C(O)c3nccn3C)CC2)c2c(C)noc2n1` (centres undefined) is lower in “Percent Effect” value: 5.151% for the first, 0.7849% for the second.

First: CN1CC(=O)N(c2cccnc2)CC12CCN(C(=O)c1cccnc1)C2.O=C(O)C(F)(F)F.O=C(O)C(F)(F)F (centres undefined)
Second: CN1CC(=O)N(c2ccccc2)CC12CCN(C(=O)c1cnccn1)C2.O=C(O)C(F)(F)F (centres undefined)
The “Percent Effect” value of the first is lower: -6.437% for the first, 102.5% for the second.

Compared with `CN1CC(=O)N(c2cnn(C)c2)CC12CCN(C(=O)c1ccsc1)C2.O=C(O)C(F)(F)F` (centres undefined), `CN1CC(=O)N(c2ccsc2)CC12CCN(C(=O)c1ccccc1)C2.O=C(O)C(F)(F)F` (centres undefined) is higher in “Percent Effect” value: -13.31% for the first, 8.898% for the second.

First: CN1CC(=O)N(c2ccccc2)CC12CCN(C(=O)c1ccnnc1)C2.O=C(O)C(F)(F)F (centres undefined)
Second: CCC(CC)C(=O)N1CCC2(C1)CN(c1ccccc1)C(=O)CN2C.O=C(O)C(F)(F)F (centres undefined)
The “Percent Effect” value of the first is higher: 94.6% for the first, -2.96% for the second.

Going from `Cc1ccsc1C(Cc1ccccc1)NC(=O)CSCC(N)=O` (centres undefined) to `CNS(=O)(=O)CC(=O)N(Cc1ccccc1)c1ccc(C)cc1`, the “Percent Effect” value rises from -6.461% to -6.093%.

First: COCCCOC1CN(C(=O)c2[nH]nc3c2CCCC3)C1
Second: Cc1cccc(OC2CN(C(=O)c3cnn(C)c3)C2)c1
The “Percent Effect” value of the first is lower: -6.811% for the first, -4.108% for the second.

First: Cl.Cl.O[C@@H]1C[C@@](CNCC2CC2)(COc2cccnc2)C[C@@H]1O
Second: O=C(NC[C@]1(O)CN(Cc2ncccc2F)C[C@H]1O)c1cc[nH]n1
The “Percent Effect” value of the first is lower: -8.613% for the first, 112.1% for the second.

Going from `CC(C)(C)c1cc(=O)[nH]c(-c2ccccc2CN2CCCCCC2)n1` to `CC(C)(C)c1cc(=O)[nH]c(-c2ccccc2CN2CCC[C@@H](O)C2)n1`, the “Percent Effect” value falls from 107.3% to -11.42%.

Compared with `CC1(C)CCN(Cc2ccccc2-c2nc(C(C)(C)C)cc(=O)[nH]2)C1`, `Cc1ccc(OC2CCN(C(=O)Cc3c(C)[nH]c(=O)[nH]c3=O)CC2)cc1` is higher in “Percent Effect” value: -0.3128% for the first, 33.83% for the second.

Compared with `CCCN1CCC(CC(=O)N2CCC(C(O)c3nccn3C)CC2)CC1` (centres undefined), `CC(C)N1CCC(CC(=O)N2CCC(C(O)c3nccn3C)CC2)CC1` (centres undefined) is higher in “Percent Effect” value: 109.9% for the first, 112.6% for the second.

First: CCn1ncnc1C(NC(=O)CC1CCN(C(C)C)CC1)C1CC1 (centres undefined)
Second: CC(C)N1CCC(C(=O)N2CCC(C(O)c3nccn3C)CC2)CC1 (centres undefined)
The “Percent Effect” value of the first is lower: -0.6358% for the first, 119.5% for the second.

Compared with `Cc1nc(N2CCC(C(O)c3nccn3C)CC2)c2nc(C)oc2n1` (centres undefined), `Cc1nc(N2CCC(C(O)c3nccn3C)CC2)c2cccnc2n1` (centres undefined) is lower in “Percent Effect” value: 6.999% for the first, -5.3% for the second.

Going from `CC(C)N1CCC(CC(=O)N2CCN(Cc3nccn3C)CC2)CC1` to `CC(C)n1ccnc1CN1CCCN(C(=O)CC2C=CCC2)CC1` (centres undefined), the “Percent Effect” value falls from 103.8% to 11%.

Compared with `CCCN1CCC(CC(=O)N2CC(C)(C)[C@@](C)(O)C2)CC1`, `CC(C)N1CCC(CC(=O)N2CCCCC2CCn2cccn2)CC1` (centres undefined) is higher in “Percent Effect” value: 2.3% for the first, 17.49% for the second.

Compared with `CCOc1ccccc1CN(CC)Cc1ccc(S(C)(=O)=O)cc1`, `CC(Oc1ccc(S(C)(=O)=O)cc1)C(=O)NC(N)=O` (centres undefined) is lower in “Percent Effect” value: 14.95% for the first, -0.9866% for the second.

Going from `CSc1ccc(NCC(=O)Nc2c(C)nn(C)c2C)cc1F` to `CC(NC(=O)Cn1ccc(=O)n(C)c1=O)c1cc(F)ccc1F` (centres undefined), the “Percent Effect” value rises from -13.07% to 123.1%.

Going from `CC(NCCn1cccn1)c1ccccc1F` (centres undefined) to `CC(NC(=O)Cn1ccc(=O)n(C)c1=O)c1ccccc1F` (centres undefined), the “Percent Effect” value rises from 17.82% to 122%.

First: Cn1c(=O)ccn(CC(=O)NCC2Cc3ccccc3O2)c1=O (centres undefined)
Second: Cn1c(=O)ccn(CC(=O)Nc2cnccc2O)c1=O
The “Percent Effect” value of the first is higher: 4.727% for the first, -3.574% for the second.

First: CCS(=O)(=O)CC(=O)NC(C)c1ccc(F)cc1F (centres undefined)
Second: CCCNC(=O)C(C)Oc1ccc(F)cc1 (centres undefined)
The “Percent Effect” value of the first is higher: 5.956% for the first, -16.03% for the second.

First: Cc1nnc2n1CCN(c1nc3ccccc3o1)C2
Second: Cc1cnn(C2CN(C(C)c3nc(-c4ccccc4)no3)C2)c1 (centres undefined)
The “Percent Effect” value of the first is higher: 7.974% for the first, -0.8523% for the second.

First: CC(Oc1cc(Cl)cc(Cl)c1)C(=O)NCCS(N)(=O)=O (centres undefined)
Second: CC(Oc1cc(Cl)cc(Cl)c1)C(=O)NCCOCC(N)=O (centres undefined)
The “Percent Effect” value of the first is higher: 112.6% for the first, 92.53% for the second.

First: CCCNC(=O)C(C)Oc1ccccc1 (centres undefined)
Second: CCNC(=O)C(C)Oc1ccc(N(C)S(C)(=O)=O)cc1 (centres undefined)
The “Percent Effect” value of the first is lower: 7.787% for the first, 35.45% for the second.

First: CC(Oc1ccccc1C(F)(F)F)C(=O)NCCC(=O)N(C)C (centres undefined)
Second: CC(Oc1cc(Cl)cc(Cl)c1)C(=O)NCCC(=O)N(C)C (centres undefined)
The “Percent Effect” value of the first is lower: 4.179% for the first, 99.28% for the second.

Going from `CC(C)c1ccc(OCCC(=O)NCCC(=O)N(C)C)cc1` to `COc1ccc(CNC(=O)c2ccc(Br)cn2)cc1`, the “Percent Effect” value falls from 5.568% to -6.814%.

Going from `Cc1ccc(-c2noc(C(C)NS(C)(=O)=O)n2)cc1` (centres undefined) to `Cc1ccc(-c2noc([C@@H]3C[C@H](NC(=O)NC(C)C)CN3C)n2)cc1`, the “Percent Effect” value falls from 98.3% to -7.192%.

Compared with `O=C(CCc1ccccc1)N1CCCCC1Cn1cccn1` (centres undefined), `COc1cccc(CCC(=O)N2CCCCC2Cn2cccn2)c1` (centres undefined) is lower in “Percent Effect” value: 99.73% for the first, -6.08% for the second.

Compared with `O=C(CCc1cccs1)N1CCCCC1Cn1cccn1` (centres undefined), `O=C(CCc1ccsc1)N1CCCCC1Cn1cccn1` (centres undefined) is higher in “Percent Effect” value: 8.16% for the first, 114.6% for the second.

Going from `CSCCC(=O)N1CCCCC1CCn1cccn1` (centres undefined) to `CN(Cc1ccsc1)C(=O)CN1CCCCC1Cn1cccn1` (centres undefined), the “Percent Effect” value rises from -3.819% to -3.818%.

First: O=C(CN1CCN(CCO)CC1)NCc1ccc(Cl)s1
Second: Cn1cc(C(=O)N2CCCN(C3Cc4ccccc4C3)CC2)cn1
The “Percent Effect” value of the first is lower: -5.807% for the first, -3.221% for the second.

Compared with `Cc1nsc(NC2CCOC3(CCCC3)C2)n1` (centres undefined), `CNc1snc(C)c1C(=O)N1CCCC(n2nc(C)cc2C)C1` (centres undefined) is higher in “Percent Effect” value: -8.543% for the first, -4.797% for the second.

First: COc1cccc(OC2CN(C(=O)c3ccnc(OC)c3)C2)c1
Second: CCc1ncc(C(=O)N2CC(Oc3ccccc3Cl)C2)cn1
The “Percent Effect” value of the first is higher: 6.103% for the first, 4.007% for the second.

Compared with `CCn1cc(CN2C[C@H]3CC[C@@H]2CN(C(=O)c2ccncc2)C3)cn1`, `CCn1cc(C(=O)N2C[C@H]3C[C@H](Oc4ccccc4)C[C@H]3C2)cn1` is higher in “Percent Effect” value: 5.818% for the first, 75.19% for the second.

Compared with `CN(C)c1ncc(C(=O)N2C[C@H]3C[C@H](Oc4ccccc4)C[C@H]3C2)cn1`, `Cn1cc(C(=O)N2C[C@H]3C[C@H](Oc4ccccc4)C[C@H]3C2)cn1` is lower in “Percent Effect” value: 125.1% for the first, 96.44% for the second.

Compared with `NC(=O)C(NC1CCN(Cc2ccc(F)cc2)CC1)c1ccccc1` (centres undefined), `O=C(NC[C@]1(O)CN(Cc2ccc(F)cc2)C[C@H]1O)c1ccccn1` is higher in “Percent Effect” value: 12% for the first, 127.5% for the second.

Going from `COc1ccc2c(c1)nc1n2[C@@H](CNC(=O)c2ccccn2)COC1` to `COc1ccc(CN2C[C@@H](O)[C@](O)(CNC(=O)c3ccccn3)C2)cc1`, the “Percent Effect” value rises from 1.575% to 112%.

Compared with `Cc1ncsc1CN1C[C@@H](O)[C@](O)(CNC(=O)c2ccccn2)C1`, `Cc1ncsc1CN1C[C@@H]2COC[C@]2(CNC(=O)c2ccco2)C1.O=C(O)C(F)(F)F` is lower in “Percent Effect” value: 100.8% for the first, -13.65% for the second.

First: Cc1cccc(CN2C[C@@H]3COC[C@]3(CNC(=O)c3ccsc3)C2)n1.O=C(O)C(F)(F)F.O=C(O)C(F)(F)F
Second: CC(C)c1nccn1C1CCCN(C(=O)c2ccsc2)C1 (centres undefined)
The “Percent Effect” value of the first is higher: 8.722% for the first, -9.917% for the second.

First: O=C(N[C@@H]1CCN(C(=O)c2ccc(F)cc2Cl)C[C@H]1O)c1ccccn1
Second: O=C1CSc2ccc(C(=O)N3CCCC(n4cccn4)C3)cc2N1 (centres undefined)
The “Percent Effect” value of the first is lower: -3.407% for the first, 11.58% for the second.

Going from `Cc1ccccc1N1CCCN(C(=O)CCc2ccncc2)CC1` to `CC(C)c1nccn1C1CCCN(C(=O)c2ccnc(N(C)C)c2)C1` (centres undefined), the “Percent Effect” value falls from 5.689% to -0.8202%.

Compared with `CS(=O)(=O)NCC1CCCN(C(=O)COCC(F)(F)F)C1` (centres undefined), `Cc1nc(C)n(C2CCCN(C(=O)c3cc(C(N)=O)cs3)C2)n1` (centres undefined) is higher in “Percent Effect” value: -5.002% for the first, 0.8263% for the second.

First: CN1CCC(O)(CCNC(=O)[C@@]23CNC[C@@H]2CN(C2CCCC2)C3)CC1
Second: NC(=O)c1csc(C(=O)N2CCCC(n3ccnc3)C2)c1 (centres undefined)
The “Percent Effect” value of the first is lower: -8.037% for the first, 4.502% for the second.

Compared with `CC(C)c1nccn1C1CCCN(C(=O)c2cc(C(N)=O)cs2)C1` (centres undefined), `NC(=O)c1csc(C(=O)N2CCCC(n3cccn3)C2)c1` (centres undefined) is higher in “Percent Effect” value: 117.7% for the first, 118.9% for the second.

With `Cc1cc(C)n(C2CCCN(C(=O)c3cc(C(N)=O)cs3)C2)n1` (centres undefined) the “Percent Effect” value was 143.1%.
